# Laboratory results published in PubChem BioAssay (Tox21).
# Values joined by “and” are separate entries in the source; they are usually repeats but may differ in a detail not shown here. Equal entries are not always repeated. Results filed as inconclusive are left out. Where a call stands in place of a potency, no number is given. Unmarked numbers belong to inactive results. Active and inactive are the calls of the source. Calls follow the shape of the dose curve; as a rule, active = well fitted cell-killing curve with a large enough effect in the repeat runs; inconclusive = weak or mixed curves, or effect the other way; inactive = flat fitted curve, though single readings scatter.
# Test: cAMP Responsive Elements (CRE) small molecule antagonists, cell-based qHTS assay: qHTS cell viability counter screen (AID 2060913); also: nearly all actives have a fitted effect of over 40% in size
# Settings: CRE-bla HEK293T viability, CellTiter-Glo luminescence, 5 h; series mostly up to 92.4 µM
# Text: U.S. Tox21 Program National Center for Advancing Translational Sciences [NCATS] Division of Preclinical Innovation [DPI] U.S. Environmental Protection Agency [EPA] National Institutes of Environmental Health Sciences [NIEHS] National Toxicology Program [NTP] U.S. Food and Drug Administration [FDA] Tox21 Assay Overview: CREB (cyclic-AMP Responsive Element Binding Protein) is a cellular transcription factor. It binds to certain DNA sequences called cAMP Responsive Elements (CRE) and regulates the transcription of the genes. […] This cell line can be used to find agonists/antagonists of the cyclic AMP signaling pathway. The activation of the report gene under culture conditions can be detected by fluorescence intensity. This cell line has been used to screen the Tox21 10K compound library to identify agonists that induce oxidative stress. The cytotoxicity of the Tox21 compound library against the CRE-bla cell line was tested in parallel by measuring the cell viability using CellTiter-Glo assay (Promega, Madison, WI) in the same wells.
# Tox21 Assay Protocol Summary: CRE-bla Hek 293T cells were suspended in assay medium (DMEM containing 10% dialyzed FBS, 0.1 mM NEAA, 1 mM sodium pyruvate and 25 mM HEPES) and dispensed at 2,000 cells/4 uL /well into 1536-well black wall/clear bottom plates using a Multidrop Combi (ThermoFisher Scientific, Waltham, MA) dispenser. After the assay plates were incubated at 37 C/5% CO2 for 18 hrs, 23 nL of compounds dissolved in DMSO, positive controls or DMSO only was transferred to the assay plate by a pintool workstation (Kalypsys, San Diego, CA), followed by addition of 1 uL of 1.25uM NKH477 (0.25 uM as final concentration) in assay medium using a Flying Reagent Dispenser (Aurora Discovery, San Diego, CA). The plates were incubated at 37 C and 5% CO2 for 3 hrs. Then 1 uL of LiveBLAzer B/G FRET substrate (Invitrogen, Carlsbad, CA) was added to each well using Bioraptr Flying Reagent Dispenser (FRD, Aurora Discovery, San Diego, CA). The plates were incubated at room temperature for 2 h, then fluorescence intensities were measured using an Envision plate reader (PerkinElmer, Shelton, CT) at Excitation 405nm, Emission 460nm and 530nm. The % activity was determined from the ratio of 460nm/530nm. For cell viability readout that measures cytotoxicity, 4 uL /well of CellTiter-Glo reagent was added into the assay plates using Bioraptr FRD. After 30 min incubation at room temperature, the luminescence intensity in the assay plates was measured using a ViewLux (PerkinElmer, Shelton, CT) plate reader.
# Potency is read from the fitted curve at half-maximal effect.
SMILES,Potency,"viability change, negative = cytotoxic"
N=C(N)[Se],inactive,
O=C(O)C1C(C(=O)O)C2(Cl)C(Cl)=C(Cl)C1(Cl)C2(Cl)Cl (stereo not given),inactive,
Nc1ccc(-c2ccc(N)c(Cl)c2)cc1Cl,inactive,
CCC[CH2][Sn]([CH2]CCC)([O]C(C)=O)[O]C(C)=O,inactive,
CCOP(=S)(OCC)SCCSCC,inactive,
CCOC(=O)/C=C(C)/C=C/C[C@@H](C)CCCC(C)C,inactive,
CCCCCCOC(=O)c1ccccc1C(=O)OCCCCCC,inactive,
O=C(O)C(Cl)Cl,inactive,
Cc1ccc([N+](=O)[O-])[c]2c1[O][Hg]2,11.9 µM (active),
Oc1ccc2[nH]cc(CCCCN3CC=C(c4ccccc4)CC3)c2c1,inactive,
CCCCCCCC[N+](C)(CCCCCCCC)CCCCCCCC,8.62 µM (active) and 48.6 µM (active),
Nc1c(Br)cc(Br)c2c1C(=O)c1ccccc1C2=O,,10% [at 18.9 µM]
O=c1[nH]c2ccccc2c(=O)o1,inactive,
C[N+](C)(C)CCCl,inactive,
CCC(=O)c1ccccc1,inactive,
N#CCC#N,inactive,
CCOc1cc(C=O)ccc1O,inactive,
Brc1ccc(Oc2cc(Br)c(Br)cc2Br)c(Br)c1,inactive,
CCCN(CCC)c1c([N+](=O)[O-])cc(C(F)(F)F)cc1[N+](=O)[O-],inactive,
C[C@]12CC[C@H]3[C@@H](CCC4=CC(=O)CC[C@@]43C)[C@@H]1CC[C@@H]2C(=O)O,inactive,

SMILES,Potency,"viability change, negative = cytotoxic"
NC(=O)O,inactive,
N[C@@H](Cc1ccc(N(CCCl)CCCl)cc1)C(=O)O,inactive,
C=CCOC(=O)C(C)(C)OC(=O)c1cc(-n2c(=O)cc(C(F)(F)F)n(C)c2=O)ccc1Cl,inactive,
Nc1c(Cl)cc([N+](=O)[O-])cc1Cl,inactive,
Nc1ccc(Cl)cc1C(=O)c1ccccc1,inactive,
CCCC[N+]1(C)CCCC1,inactive,
CC(C)[C@]12CC(=O)[C@H](C)[C@H]1C2,inactive,
C=CCOCC1CO1 (stereo not given),inactive,
CCCCc1c(C)nc(NCC)[nH]c1=O,inactive,
CNC(=O)N(C)c1nc2ccccc2s1,inactive,
Cn1cc(C2=C(c3cn(C4CCN(Cc5ccccn5)CC4)c4ccccc34)C(=O)NC2=O)c2ccccc21,inactive,
COP(=O)(OC)OC,inactive,
CCOP(=O)(OCC)SCCSCC,inactive,
O=C(O)CCCOc1ccc(Cl)cc1Cl,inactive,
CC#Cc1cc(C)nc(Nc2ccccc2)n1,inactive,
c1ccc2c(c1)CCCC2,inactive,
CC1=C2C[C@H]3[C@@H](CC=C4C[C@@H](O)CC[C@@]43C)[C@@H]2CC[C@]12O[C@@H]1C[C@H](C)CN[C@H]1[C@H]2C,inactive,
COCC(=O)N(c1c(C)cccc1C)[C@H](C)C(=O)OC,inactive,
CC(C)NC(=O)N1CC(=O)N(c2cc(Cl)cc(Cl)c2)C1=O,inactive,
CSSC,inactive,
